# According to PubChem BioAssay AID1359 (The Scripps Research Institute Molecular Screening Center, 2008):
# Where “and” joins values, the source holds several entries; their conditions need not be identical. Equal entries are not always repeated. The campaign covered roughly 220,000 compounds. About 970 (0.44%) were called active. This excerpt belongs to a sample that is enriched for actives. Unmarked numbers belong to inactive results. Cut-off read from the data, not from the text of the source: active = activation above about 27%; inactive = the rest.
# Molecular target: Neuropeptide Y receptor type 2 (Homo sapiens) (UniProt P49146)
# Sequence (P49146 whole entry, looked up): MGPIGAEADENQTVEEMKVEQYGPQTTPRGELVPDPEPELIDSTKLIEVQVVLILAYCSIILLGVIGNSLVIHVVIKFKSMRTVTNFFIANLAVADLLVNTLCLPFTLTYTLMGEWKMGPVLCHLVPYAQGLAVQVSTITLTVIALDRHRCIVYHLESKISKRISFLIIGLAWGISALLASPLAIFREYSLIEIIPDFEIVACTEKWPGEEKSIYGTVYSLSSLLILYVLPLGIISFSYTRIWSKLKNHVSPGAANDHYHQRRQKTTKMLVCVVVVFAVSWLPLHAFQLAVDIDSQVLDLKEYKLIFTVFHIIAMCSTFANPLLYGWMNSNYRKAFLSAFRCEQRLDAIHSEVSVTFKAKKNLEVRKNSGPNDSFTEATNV
# Assay: NPY-Y2 potentiators or agonists, primary screen, cell-based (AID 1359);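 note: cells stimulated with NPY near EC25 plus isoproterenol at EC100; 0% = vehicle plus submaximal agonist and 100% = vehicle plus saturating agonist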
# Settings: cells expressing NPY-Y2, potentiator/agonist read-out; at 3.6 µM; hits give high values
row,Compound,activation
1,CCOC(=O)C(Sc1ncc(C#N)c(N)n1)C(C)C (stereo not drawn),41.9% (active)
2,CCC(=O)N1CCC(C(N)=O)(N2CCCCC2)CC1,-10.4%
3,O=C(Nc1nc2ccc([N+](=O)[O-])cc2s1)c1ccncc1,17.8%
4,Cc1cc(C)c(NC(=O)C[N+](C)(C)CC(O)COc2cccc3ccccc23)c(C)c1 (stereo not drawn),71.5% (active)
5,CCOC(=O)/C(=C\c1ccc([N+](=O)[O-])cc1)C(=O)c1cc(C(C)=O)c(Nc2ccccc2)s1,-2.39%
6,O=C(O)CCC(=O)Nc1nc2ccc([N+](=O)[O-])cc2s1,0.15%
7,Cc1ccc(Nc2nc(CSc3nnc(-c4ccncc4)n3-c3ccccc3C)cs2)cc1,2.6%
8,COc1ccccc1NC(=S)N1CCC(NC(=O)C23CC4CC(CC(C4)C2)C3)CC1,1.71%
9,CC(=O)C1C(c2cccc(Oc3ccccc3)c2)NC(=O)NC1(O)C(F)(F)F (stereo not drawn),6.91%
10,CCOc1cc(/C=N/NC(=O)OC)ccc1OCCSc1ccc(Cl)cc1,3.6%
11,C=CCn1c(SCc2cccc(F)c2)nc2cc(C(=O)N3CCC(C(N)=O)CC3)ccc2c1=O,8.55%
12,C#CCOCCOCCOCCNc1nc(N2CCN(C(=O)C(Cc3ccc(O)cc3)n3cc(C(N)CC(C)C)nn3)CC2)nc(N2CCN(C(=O)C(Cc3ccc(O)cc3)n3cc(C(N)C(C)CC)nn3)CC2)n1 (stereo not drawn),-7.8%
13,CCOc1ccc(C(=O)NC2CCN(CC(=O)NCc3cccs3)CC2)cc1,13.5%
14,Cc1ccccc1OCC(O)CN1CCN(c2ccccn2)CC1 (stereo not drawn),17.9%
15,COc1ccc2c(-c3ccccc3)cc(SCC(=O)N(C)C3CCS(=O)(=O)C3)nc2c1 (stereo not drawn),6.98%
16,CC1CCCCC1NC(=O)/C(C#N)=C/C=C/c1ccccc1[N+](=O)[O-] (stereo not drawn),-5.09%
17,COc1ccc(CN2CCN(Cc3cn(C)nc3-c3ccccc3)CC2CCO)c(C)c1C (stereo not drawn),-18%
18,Cc1cccc(NC(=O)C(C)N2C(=O)C3C4CC(C(Br)C4Br)C3C2=O)c1 (stereo not drawn),33.6% (active)
19,CC(C)(O)C#Cc1ccc(C(=O)N2CCC(C(N)=O)(N3CCCCC3)CC2)cc1,14.8%
20,COc1ccc(C(=O)C2CCCN(Cc3cccn3-c3ccccn3)C2)c(C)c1 (stereo not drawn),89.8% (active)
21,CC(CCc1ccccc1)NCC(O)c1cccc([N+](=O)[O-])c1 (stereo not drawn),87.1% (active)
22,CCOC(=O)c1c(NC(=O)C2CCN(S(=O)(=O)c3ccc(Cl)cc3)CC2)sc2c1CCCC2,-5.8%
23,CCOC12CC(C)(C)CC(C)(CC3=C1C(=O)CC(C)(C)C3)C2 (stereo not drawn),-1.87%
24,COc1ccc2nc(NC(=O)NC3CCCCC3)sc2c1,42.1% (active)

row,Compound,activation
1,COc1ccccc1OCCNCC(O)COc1cccc2[nH]c3ccccc3c12 (stereo not drawn),99.4% (active) and 97.9% (active)
2,COc1cccc(NC(=S)NC(=O)c2c(Cl)c(C)nn2C)c1,-1.69%
3,O=C(N1CCCCC1)N1CCN(C(=O)N2CCCCC2)CC1,-11.1%
4,Cc1ccc(C)c2c1cc(C)c1nnc(SCC(=O)Nc3cccc(C(=O)O)c3)n12,-10%
5,COc1cc(NC(=S)NCc2ccc(S(N)(=O)=O)cc2)cc(OC)c1,4.03%
6,Cc1ccnc(NC(=O)C(C)N2C(=O)c3ccccc3C2=O)c1 (stereo not drawn),-9.95%
7,Cc1ccc(S(=O)(=O)/N=C(\N)c2ccc(F)cc2)cc1,9.83%
8,Cn1c(=O)c(Sc2ccc(Cl)cc2)c(O)c2ccccc21,-8.34%
9,O=C(Nc1ccccc1)Nc1ccc(C(F)(F)F)cn1,4.92%
10,O=[N+]([O-])c1ccc(N2CCN(CC(O)COc3ccccc3)CC2)cc1 (stereo not drawn),-7.01%
11,CCc1c(C)sc(NC(=O)c2cccs2)c1C(N)=O,18%
12,CCS(=O)(=O)N1CCCC(C(=O)NCc2ccc(C)cc2)C1 (stereo not drawn),13%
13,COc1ccc(Cc2n[nH]c(=S)n2NC(=O)Nc2ccc(C)cc2)cc1,7.41%
14,NC(=O)CCC(NS(=O)(=O)c1ccc(Cl)cc1)C(=O)NCc1ccccc1Cl (stereo not drawn),10%
15,CCSc1nnc(NC(=O)Cc2ccccc2OC)s1,-5.68%
16,COc1ccc2[nH]c3ccc(OC)cc3c2c1,65.6% (active)
17,Cc1nn(-c2ccccc2)c(C)c1/C=C/C(=O)OC(C)C(N)=O (stereo not drawn),-0.33%
18,O=C(COC(=O)c1n[nH]c2ccccc12)NCc1ccccc1,-3.06%
19,Cc1nc([N+](=O)[O-])cn1CC(=O)Nc1ccc2c(c1)OCO2,-19.2%
20,COc1ccc(OCc2cn3c(C)cc(C)nc3n2)cc1,1.94%
21,COC(=O)c1ccc(CSc2nncn2N)cc1,2.75%
22,COc1ccc(C)cc1NC(=O)Nc1ccccc1SC,-22.3%
23,O=C(CCn1nnc2ccccc2c1=O)N[C@@H](Cc1c[nH]c2ccccc12)C(=O)O,13.2%
24,COc1ccc2[nH]c(=S)cc(C)c2c1,-28%

row,Compound,activation
1,CCOC(=O)Cc1cc(=O)[nH]c(/N=C(\N)Nc2ccc(OC)cc2)n1,-5.89%
2,CCC(=O)c1ccc(N2CCN(C(=O)c3cc([N+](=O)[O-])ccc3F)CC2)c(F)c1,-2.53%
3,Cc1ccccc1CSc1nnc(-c2ccccc2)c(=O)[nH]1,-5.69%
4,Cc1noc(COc2ccccc2OCc2onc(C)c2Cl)c1Cl,0.6%
5,O=C(NC(Nc1nc2ccc([N+](=O)[O-])cc2s1)(C(F)(F)F)C(F)(F)F)c1ccccc1,61.7% (active)
6,COc1ccc2c(c1)C(SCC(=O)NCc1ccccc1)CC(C)(C)O2 (stereo not drawn),15.7%
7,CC(=O)N1C(=O)/C(=C2\SC(=S)N(NC(=O)c3ccc(O)cc3)C2=O)c2ccccc21,-3.06%
8,O=C(NC(=S)Nc1cccc2c(O)cccc12)c1cccc(Br)c1,-15.3%
9,CC(=O)c1ccc2c(c1)OCCOCCOc1ccc(C(C)=O)cc1OCCOCCO2,43.3% (active)
10,C#CCOCCOCCOCCNc1nc(N2CCN(C(=O)[C@H](CCC(=O)O)n3cc(C(N)CO)nn3)CC2)nc(N2CCN(C(=O)[C@H](Cc3ccc(O)cc3)n3cc(C(N)[C@H](C)CC)nn3)CC2)n1 (stereo partly drawn),-0.84%
11,O=C1NC(c2ccc(-c3ccccc3[N+](=O)[O-])o2)C(C(=O)c2ccc(Cl)cc2)C(O)(C(F)(F)F)N1 (stereo not drawn),37.4% (active)
12,COc1ccc(C(=O)C2CCCN(Cc3ccc4nonc4c3)C2)c(C)c1 (stereo not drawn),-20.8%
13,CN(C)c1ccc(CNC2C3CC4CC(C3)CC2C4)cc1 (stereo not drawn),31.8% (active)
14,COc1ccc(C(C[N+](=O)[O-])n2nc(C)cc2C)cc1 (stereo not drawn),12.3%
15,Cc1oc2cc([N+](=O)[O-])c(O)c([N+](=O)[O-])c2c1C(=O)c1ccc(Br)cc1,8.73%
16,O=C(Nc1nncs1)c1ccccc1NS(=O)(=O)c1cccs1,-3.36%
17,CCCC1OC23CCCCC2C(C#N)(C#N)C1(C#N)C(=N)O3 (stereo not drawn),7.5%
18,O=C(Nc1cccc(S(=O)(=O)N2CCCCC2)c1)c1ccc2c(c1)OCO2,1.87%
19,O=C(CC(=O)Nc1ccc(Cl)c(Cl)c1)N/N=C/c1ccc(O)cc1,7.69%
20,Cc1ccc(NS(=O)(=O)c2cccs2)cc1S(=O)(=O)N1CCCCCC1,3.99%
21,CCSc1nnc(NC(=O)c2ccc(C)cc2)s1,31.6% (active)
22,CCCCC(=O)Nc1cc(C)c2c(=O)oc3ccccc3c2n1,1.67%
23,O=S(=O)([N-]c1nc2ccccc2nc1-[n+]1ccc(Cc2ccccc2)cc1)c1ccc(Br)s1,-4%
24,O=C(O)/C=C\C(=O)Nc1ccc(OCc2ccccc2)cc1,-1.76%

row,Compound,activation
1,Cc1cc(C)c(NC(=O)c2oc3ccccc3c2COc2ccccc2)c(C)c1,-12.9%
2,CN(C)Cc1c(O)ccc2occ(C(O)c3ccccc3)c12 (stereo not drawn),92.7% (active)
3,COC(=O)c1cc(N2CCNCC2)nc2ccccc12,17%
4,CCCCCCCC1(C)NC(=O)N(CC(=O)Nc2cc(C)on2)C1=O (stereo not drawn),8.45%
5,CN(Cc1ccccc1)C(=O)CCNC(=O)Cn1cnc2ccccc2c1=O,54.9% (active)
6,O=C(Nc1cccc(S(=O)(=O)Nc2ccc(Cl)cc2)c1)c1ccc2c(c1)OCCO2,35% (active)
7,Cc1nn(-c2ccc([N+](=O)[O-])cc2)c(N)c1-c1ccccc1,8.55%
8,COCC1CCCN(Cc2nc(-c3ccc4c(c3)OCO4)no2)C1 (stereo not drawn),-10.6%
9,Cc1ccc(NC(=O)CC(=O)Nc2ccc(C)cc2)cc1,-4.26%
10,COc1ccc(C(=O)NC2(C(F)(F)F)NC(=O)N(CCCc3ccccc3)C2=O)c(OC)c1OC (stereo not drawn),-6.73%
11,Cc1ccccc1Nc1c(-c2ccccc2)nc2ncccn12,22.6%
12,CCO[C@H]1OC(C(=O)N2CCN(Cc3ccccc3)CC2)=C[C@@H](c2cn(C(C)=O)c3ccccc23)[C@@H]1CCCO,-8.85%
13,COc1ccc(NC(=O)c2cn(-c3ccccc3)nc2SC)cc1,-16%
14,CCOC(=O)CSc1nccc(N(C)C)c1C#N,-3.41%
15,O=C(NCCCN1CCN(Cc2ccccc2)CC1)C1CCN(S(=O)(=O)N2CCCC2)CC1,17.2%
16,CC(C)OP(=O)(OC(C)C)C(Nc1ccccc1)c1cccc([N+](=O)[O-])c1 (stereo not drawn),-1.74%
17,COc1cc(N2C(=O)c3ccccc3C2=O)c(Cl)cc1C(=O)OCC(=O)N1CCOCC1,-10.6%
18,CN(CCO)Cc1csc2ccc(Br)cc12,-20.4%
19,CC1CCc2sc(C(=O)N/N=C/C3CCCCC3)cc2C1 (stereo not drawn),4.14%
20,CCOC(=O)c1[nH]ncc1CN1CCCC(C(=O)c2ccc(OC)cc2C)C1 (stereo not drawn),3.33%
21,N#C/C(=C\N1CCOCC1)S(=O)(=O)c1ccc(Cl)cc1,8.91%
